In PubChem BioAssay (NCI):
About 79,000 compounds went through this panel and 15% of them were active in at least one assay; those are over-represented in the sample as a whole. The source made the active and inactive calls. Cut-off read from the data, not from the text of the source: active = growth inhibition above about 70%; inactive = the rest.

Key:
[1] = NCI Yeast Anticancer Drug Screen. Data for the rad50 strain (AID 155);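 note: 0% = growth of vehicle-only cultures of the same strain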; conditions: S. cerevisiae rad50 strain growth inhibition; at 50.0 µM; hits give high values
Method in brief: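 Inhibition values express reduced yeast growth in compound-treated cultures relative to vehicle-treated controls.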

[2] = NCI Yeast Anticancer Drug Screen. Data for the mec2-1 strain (AID 157); conditions: S. cerevisiae mec2-1 strain, at 50.0 µM, hits give high values
Method in brief: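 Cells of the genetically defined mec2-1 yeast strain are incubated with test compound. Inhibition of growth is calculated against vehicle-treated controls.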

[3] = NCI Yeast Anticancer Drug Screen. Data for the sgs1 mgt1 strain (AID 161);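 note: 0% = growth of cultures given vehicle only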; conditions: S. cerevisiae sgs1 mgt1 strain, at 50.0 µM, hits give high values
Method in brief: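 Genetically altered yeast, compound exposure, growth inhibition relative to vehicle.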

[4] = NCI Yeast Anticancer Drug Screen. Data for the cln2 rad14 strain (AID 165);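 note: 0% = growth equal to vehicle treated cultures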; conditions: S. cerevisiae cln2 rad14 strain, at 50.0 µM, hits give high values
Method in brief: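 The screen exposed genetically defined yeast (cln2 rad14) to test compounds and scored growth inhibition relative to vehicle-treated controls.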

[5] = NCI Yeast Anticancer Drug Screen. Data for the bub3 strain (AID 167); conditions: S. cerevisiae bub3 mutant strain, at 50.0 µM, hits give high values
Method in brief: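 Steps: expose the mutant yeast strain to compound; grow alongside vehicle-treated cultures; measure growth; express inhibition against the vehicle cultures.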

[6] = NCI Yeast Anticancer Drug Screen. Data for the mlh1 rad18 strain (AID 175); conditions: S. cerevisiae mlh1 rad18 strain growth inhibition; at 50.0 µM; hits give high values
Method in brief: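 Compound-treated yeast growth, normalised to vehicle controls. Strain bears defined DNA repair mutations.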

Measured: growth inhibition

CCCSc1cc(Cl)c(C)cc1S(=O)(=O)n1cc[nH]c1=O
inactive: [1] 11.9% | [2] 7.3% | [3] 9.15% | [4] 5.75% | [5] 13.3% | [6] 35.7%

Cc1c(/C=C\C(=O)c2ccccc2)c2ccccc2n1C
inactive: [1] 12.7% | [2] -18.6% | [3] 2.2% | [4] -21.6% | [5] -15.2% | [6] 1.15%

Fc1ccc2nncc(/C=C/c3ccccc3F)c2c1
inactive: [1] 11.3% | [2] 7.6% | [3] 8.4% | [4] -4.85% | [5] 11% | [6] -3.5%

S=c1nn[nH]n1C1CCCCC1
inactive: [1] 8.05% | [2] -14.3% | [3] -1.8% | [4] 4.1% | [5] 0.85% | [6] 9.95%

O=C(O)COc1ccc(I)cc1I
inactive: [1] 23.3% | [2] -8.05% | [3] -4.85% | [4] -37.5% | [5] 23.6% | [6] 19.2%

CCOC(=O)C12CCC(=O)CC1(O)CCC1(C2)OCCCO1 (centres undefined)
inactive: [1] 10.1% | [2] -15.9% | [3] -17.9% | [4] -21.8% | [5] 10.9% | [6] 3.85%

Cc1cc(=O)n2c(n1)sc1ccc3ccccc3c12
inactive: [1] 12% | [2] -11.8% | [3] 3.1% | [4] 12.8% | [5] -12.8% | [6] 33.9%

[N-]=[N+]=C(C(=O)N1CCCC1=O)S(=O)(=O)c1ccccc1
inactive: [1] -17.3% | [2] -12.4% | [3] -17.9% | [4] 5.45% | [5] -14.4% | [6] 2.45%

NCCN1CCOCC1
inactive: [1] 7.95% | [2] -3% | [3] -11.9% | [4] 3.45% | [5] -5.25% | [6] 7.8%

Cc1c(C(=O)CSc2nc3ccccc3c(=O)n2-c2ccccc2)c(=O)n(-c2ccccc2)n1C
inactive: [1] -9.1% | [2] 0.45% | [3] -18.1% | [4] 37.7% | [5] -11.3% | [6] -12.9%

CC1=C(OCCCl)C2CC1C1C(=O)N(c3ccccc3)C(=O)C21 (centres undefined)
inactive: [1] -9.95% | [2] -29.1% | [3] -1.85% | [4] -0.4% | [5] -4.9% | [6] -4.75%

CC1(C)NNC(=S)NC1=O
inactive: [1] -11.7% | [2] -13.6% | [3] -7.65% | [4] 17.1% | [5] -15.6% | [6] -5.5%

Cc1cccc(C(C#N)C(=O)CCCC(=O)Nc2ccccc2[N+](=O)[O-])c1 (centres undefined)
inactive: [1] -44.1% | [2] 9.4% | [3] 5.15% | [4] -36.6% | [5] 6.9% | [6] 11%

Nc1ccc(C(=O)Nc2ccc3c(O)cc(S(=O)(=O)O)cc3c2)cc1
inactive: [1] 23.2% | [2] 5.55% | [3] 2.65% | [4] -6.5% | [5] -10.5% | [6] 8.6%

CCCCC1SC(N)=NC1=O (centres undefined)
inactive: [1] 14.9% | [2] -2.35% | [3] 12.5% | [4] 53.2% | [5] 3.9% | [6] -17.7%

CCCCCCCCCCCCCCCCN1C(=O)C2C(C1=O)C1(Cl)C(Cl)=C(Cl)C2(Cl)C1(Cl)Cl (centres undefined)
inactive: [1] 7.85% | [2] -6.3% | [3] -2.55% | [4] -0.65% | [5] -4.6% | [6] 10.2%

CNCC(OC)OC
inactive: [1] 5.3% | [2] -29.8% | [3] 4.85% | [4] 16.1% | [5] 0% | [6] 11.2%

COc1ccc(CCNC(=S)NN)cc1OC
inactive: [1] -15.7% | [2] -23.6% | [3] -7.35% | [4] -23.5% | [5] -17% | [6] -28.7%

CC(C)(O)c1cc2nc3ccccc3nc2n1CCO
inactive: [1] -19.6% | [2] -22.4% | [3] 8.45% | [4] 4.25% | [5] 4.25% | [6] -14.4%

CCOC(=O)C(CCCN=C(N)NC(=O)OCc1ccccc1)NC(=O)C(C(C)C)N1C(=O)c2ccccc2C1=O (centres undefined)
inactive: [4] 52% | [5] 48.9%
active: [1] 93% | [2] 78.5% | [3] 96.2% | [6] 96%

Cc1nc(N)nc(-c2ccccc2)c1N=Nc1cc(Cl)cc(Cl)c1
inactive: [1] 5.95% | [2] -8.3% | [3] -3.65% | [4] -6.45% | [5] -5.15% | [6] 7.45%

C[Si](C)(OCCS(=O)(=O)O)C1(Cc2cccc3ccccc23)S(=O)(=O)OCCOS1(=O)=O
inactive: [1] 13.6% | [2] -9.55% | [3] 2.6% | [4] 18.1% | [5] 13.1% | [6] 17.2%

CCN(CC)CCOC(c1ccccc1)c1ccccc1
inactive: [1] 3.8% | [2] -9.75% | [3] -1.2% | [4] -10.8% | [5] -0.05% | [6] -11.8%

CCOC(=O)c1ccc(N2C(=S)N(C(=O)c3ccccc3)C(=Nc3ccccc3)C2=Nc2ccccc2)cc1
inactive: [1] 11.2% | [2] 3.15% | [3] 5.25% | [4] 1.35% | [5] 3.85% | [6] -37.4%

O=C(c1ccc(Cl)cc1)C(C(c1ccccc1[N+](=O)[O-])N1CCCCC1)N1CCCCC1 (centres undefined)
inactive: [1] -15.1% | [2] -0.3% | [3] -10.4% | [4] -30.8% | [5] -23.6% | [6] 2.15%

O=P(O)(O)OC1C(OP(=O)(O)O)C(OP(=O)(O)O)C(OP(=O)(O)O)C(OP(=O)(O)O)C1OP(=O)(O)O.[Cu+2] (centres undefined)
inactive: [1] -18.1% | [2] -18.8% | [3] -14.7% | [4] -10.9% | [5] -9% | [6] -19.4%

COC(=O)/C(=C\c1ccc(N(CCC#N)CCC#N)cc1)NC(=O)c1cc([N+](=O)[O-])ccc1Cl
inactive: [1] -0.55% | [2] -3.65% | [3] -16.1% | [4] 5.65% | [5] -21.6% | [6] -3.4%

Nc1nc(-c2ccccn2)cc(-c2cc(-c3ccccn3)nc(N)n2)n1
inactive: [1] -12.1% | [2] -11.6% | [3] -18.2% | [4] -0.7% | [5] -9.75% | [6] 6.25%

Cc1ccc(N=Nc2c(C)nn(-c3ccccc3)c2C)c(Br)c1
inactive: [1] 26.6% | [2] 10.8% | [3] 47.5% | [4] 4.1% | [5] 18.9% | [6] 38.6%

Cc1ccc(Cl)cc1NC(=O)C(Br)C(Br)c1ccccc1 (centres undefined)
inactive: [1] 20.6% | [2] -7.7% | [3] 11.9% | [4] 0.85% | [5] -0.1% | [6] 6.2%

O=COCCCc1ccccc1
inactive: [1] 15.8% | [2] -1.85% | [3] 11.8% | [4] -5.2% | [5] 3.15% | [6] -23.7%

CC(C)OC(CCC#N)c1ccccc1 (centres undefined)
inactive: [1] -20.1% | [2] -48.6% | [3] -33.3% | [4] -8.3% | [5] -32.9% | [6] -34.1%

OCC[N+]1(CCO)CCOCC1
inactive: [1] 7.7% | [2] -2.9% | [3] -0.05% | [4] -15.1% | [5] 5.9% | [6] 6.2%

Cn1c(N(CCO)CCO)cnc1[N+](=O)[O-]
inactive: [1] 11.7% | [2] 8.8% | [3] -21.8% | [4] -16.4% | [5] -17.6% | [6] -4.8%

C=CCOc1ccc(N)c([N+](=O)[O-])c1
inactive: [1] 42.1% | [2] 41.5% | [3] 23.3% | [4] 14.1% | [5] 36.7% | [6] 2.85%

CCSc1cc(=O)n(C)c(=O)n1C
inactive: [1] 13.6% | [2] 7.15% | [3] 21.3% | [4] 4.55% | [5] 5.25% | [6] -10.5%

Cc1cc(NC(=O)NC(=O)c2ccccc2N(C)C)ccc1Oc1ncc(Br)cn1
inactive: [1] -14.6% | [2] -13.8% | [3] -13.3% | [4] 12.2% | [5] -3.4% | [6] -4.45%

CCN(CC)Cc1c(C)cccc1O
inactive: [1] -4.65% | [2] -4.35% | [3] -27.8% | [4] -49.5% | [5] -0.45% | [6] -16.4%

C[Si](C)(C)CN=P(c1ccccc1)(c1ccccc1)c1ccccc1
inactive: [1] -29.6% | [2] -12.4% | [3] -19.2% | [4] 17.4% | [5] 3.7% | [6] -4.8%
